Screening data from PubChem BioAssay.
IL-1B inflam inh: inhibitors of inflammasome signaling (IL-1 beta secretion). THP-1 LPS/ATP IL-1B secretion, AlphaLISA, 16 h; hits give low values. activity change, % at 57.5 µM. 360,000 compounds, 4.7% hits. AID 743279; in the data active = activity change below about -50%; inconclusive = mostly about -30% to -49%
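THP-1 cells pretreated 1 hr with compounds (up to 57.5 uM final), then stimulated with LPS (250 ng/mL final) plus ATP (1.25 mM final); secreted IL-1B measured by AlphaLISA after 16 hr, decreased signal indicating inhibition.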
HT1080 IDH1KD tx: HT-1080 IDH1 knockdown cell toxicity (counter line) | HT-1080 IDH1 knockdown viability, ATP luminescence, 48 h | Potency, µM (titrated, usually from 46.1 µM), without a hit: at the highest dose activity, negative = toxicity, usual class: cytotoxic | 360,000 compounds, 2% hits | AID 686971;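 also: potency is read from the fitted curve at half-maximal effect; 0% = DMSO wells and -100% = cell-free medium wells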
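IDH1KD HT-1080 cells, 750/well, RPMI + 5% FBS; compound pinned after 2 h settling; 48 h, 37 °C; CellTiter-Glo luminescence; % activity normalised to DMSO and no-cell wells; curves fitted, classed by r2 and efficacy.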
HT1080-NT tox: kills 2HG-producing HT-1080-NT fibrosarcoma cells; HT-1080-NT fibrosarcoma viability, CellTiter-Glo ATP luminescence, 48 h; Potency, µM (titrated, usually from 46.1 µM), without a hit: at the top dose activity, negative = less viability, usual class: cytotoxic; 360,000 compounds, 1.6% hits; AID 686970;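 also: NT is the 2HG producing partner of a matched IDH1 knockdown line; potency is read from the fitted curve at half-maximal effect; 0% = DMSO-treated cells and -100% = media-only wells without cells; nearly all actives have a fitted effect of over 55% in size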
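Viability of the 2HG-overproducing fibrosarcoma line after 48 hours of compound exposure at 37 degrees C was determined by luminescence with CellTiter-Glo, and concentration-effect curves were then fitted and categorized.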
DT40 TDP1 no CPT: qHTS for Inhibitors of human tyrosyl-DNA phosphodiesterase 1 (TDP1): qHTS in cells in absence of CPT; DT40 Tdp1-/- hTDP1 cells, no CPT, ATP luminescence, 48 h; Potency, µM (highest dose often 46.2 µM), for inactives: at the top dose activity change, negative = growth inhibition, usual class: inhibitors; 420,000 compounds, 15% hits; also: potency is read from the fitted curve at half-maximal effect; nearly all actives have a fitted effect of over 55% in size
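A cellular qHTS used chicken DT40 cells lacking endogenous Tdp1 but carrying stably transfected human TDP1. Compounds were applied without camptothecin, and cell growth kinetics were judged by ATP-dependent luminescence after ≥48 hr.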
12-LOX inh: inhibitors of human 12S-lipoxygenase ALOX12. P18054. purified 12hLO, xylenol orange hydroperoxide absorbance. Potency, µM (top dose mostly 108 µM), for inactives: at the top dose activity change, negative = inhibition, most hits filed as inhibitors. 580,000 compounds, 1.1% hits; also: potency is read from the fitted curve at half-maximal effect
Target sequence (P18054 whole entry, looked up): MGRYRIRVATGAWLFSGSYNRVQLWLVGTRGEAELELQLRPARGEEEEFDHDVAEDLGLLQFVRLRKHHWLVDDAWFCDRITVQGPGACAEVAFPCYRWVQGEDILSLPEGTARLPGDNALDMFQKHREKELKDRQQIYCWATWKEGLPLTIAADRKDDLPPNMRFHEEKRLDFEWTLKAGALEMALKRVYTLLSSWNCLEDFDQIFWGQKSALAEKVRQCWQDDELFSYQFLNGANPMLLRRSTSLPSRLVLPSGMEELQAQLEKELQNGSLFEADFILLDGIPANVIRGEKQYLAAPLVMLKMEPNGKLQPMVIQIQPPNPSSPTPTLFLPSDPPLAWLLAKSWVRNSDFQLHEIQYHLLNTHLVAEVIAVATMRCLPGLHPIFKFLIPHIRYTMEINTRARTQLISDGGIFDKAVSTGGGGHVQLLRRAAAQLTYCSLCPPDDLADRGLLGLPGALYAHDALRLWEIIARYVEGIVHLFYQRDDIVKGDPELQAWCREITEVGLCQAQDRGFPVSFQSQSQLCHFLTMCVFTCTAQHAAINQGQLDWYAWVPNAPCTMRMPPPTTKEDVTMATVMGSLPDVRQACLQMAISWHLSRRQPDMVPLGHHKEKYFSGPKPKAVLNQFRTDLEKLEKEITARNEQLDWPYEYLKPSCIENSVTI
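Hydroperoxide product was detected by ferrous iron/xylenol orange as the 573 to 405 nm absorbance ratio. Arachidonic acid at 40 uM (final) was turned over for 30 min at room temperature by 150 nM human 12hLO, pH 7.0 Hepes buffer, after 15 min compound preincubation.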
DT40 TDP1 CPT: growth inhibition of DT40 Tdp1-/-;hTDP1 cells with camptothecin (screen for TDP1 inhibitors) | chicken DT40 Tdp1-/-;hTDP1 cells + 20 nM CPT, ATP luminescence, 48 h | Potency, µM (highest dose often 46.2 µM), inactives show top-dose activity change, negative = growth inhibition, most hits filed as inhibitors | 420,000 compounds, 12% hits | AID 686979; also: potency is read from the fitted curve at half-maximal effect; nearly all actives have a fitted effect of over 55% in size
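Chicken DT40 Tdp1-/- cells complemented with human TDP1, 400 cells/well, exposed to compounds plus 20 nM camptothecin for at least 48 h at 37 C; viability read as ATP content by CellTiter-Glo luminescence.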
Numbers without * were called inactive; [ ] = another dose, or the depositor's remark. Only a selection was taken, and hits are over-represented in it overall. Unless noted, calls follow the shape of the dose curve; as a rule, active = well fitted curve in the direction sought with a large enough effect; inconclusive = small, poorly fitted or top-dose-only effect, or another doubt; inactive = no such curve, though single readings can be large; an effect the other way counts as inactive or inconclusive. Unless noted, % is scaled to controls: 0 for no effect and ±100 for the full control effect.

`CCOc1ccc(-c2cnc(NCc3cccc4ccccc34)n2CCOC)cc1` gave IL-1B inflam inh -94.9*, HT1080 IDH1KD tx inconclusive, HT1080-NT tox inconclusive, DT40 TDP1 no CPT 4.61µM*, 12-LOX inh inconclusive and DT40 TDP1 CPT inconclusive.
Screening CCc1nc2ccc(C(=O)NCCOc3ccc(OC)cc3)cn2c1N(C)Cc1cccs1 returned IL-1B inflam inh -51.9*, HT1080 IDH1KD tx inconclusive, HT1080-NT tox inconclusive, DT40 TDP1 no CPT inconclusive, 12-LOX inh 4.2% and DT40 TDP1 CPT inconclusive.
CCC(CC)C(=O)N(C)c1c(C)nc2c(OCC=C(C)C)cccn12 was read as IL-1B inflam inh 85.0, HT1080 IDH1KD tx 14.6µM*, HT1080-NT tox inconclusive, DT40 TDP1 no CPT 16.4µM*, 12-LOX inh 21.0% and DT40 TDP1 CPT 13µM*.
For CC1CCCCN1C(=O)CSc1nc2ccsc2c(=O)n1Cc1ccccn1 (centres undefined) the results were IL-1B inflam inh -7.3, HT1080 IDH1KD tx -6.6%, HT1080-NT tox 9.4%, DT40 TDP1 no CPT inconclusive, 12-LOX inh -2.7% and DT40 TDP1 CPT inconclusive.
For C=CCNc1nc(Nc2ccccc2F)nc(OCC)n1 the results were IL-1B inflam inh 0.1, HT1080 IDH1KD tx 2.4%, HT1080-NT tox 1.4%, DT40 TDP1 no CPT -26.3%, 12-LOX inh 1.1% and DT40 TDP1 CPT inconclusive.
Cc1cc2n(n1)C(c1ccsc1)Nc1c(C)cccc1-2 (centres undefined) was read as 12-LOX inh 24.9%.
Screening COc1ccc(NC(=O)CN(C)C(=O)c2cccc(S(=O)(=O)N3CCN(C)CC3)c2)cc1 returned IL-1B inflam inh 14.4, HT1080 IDH1KD tx -0.7%, HT1080-NT tox 0.8%, DT40 TDP1 no CPT -13.6%, 12-LOX inh -21.0% and DT40 TDP1 CPT -3.4%.
CC12CCC(=O)N1C(C(=O)Nc1nc3ccc(F)cc3s1)CS2 (centres undefined) was read as IL-1B inflam inh -10.0, HT1080 IDH1KD tx 1.7%, HT1080-NT tox -0.3%, DT40 TDP1 no CPT 10.3µM*, 12-LOX inh inconclusive and DT40 TDP1 CPT -15.1%.
For O=C(NCc1ccccc1)C(=O)NCC(c1ccco1)N1CCN(c2ccccc2F)CC1 (centres undefined) the results were IL-1B inflam inh 5.6, HT1080 IDH1KD tx 10.5%, HT1080-NT tox 13.5%, DT40 TDP1 no CPT 10.5%, 12-LOX inh -0.9% and DT40 TDP1 CPT -2.3%.
Screening CCOC(=O)[C@@H]1[C@H]2COc3ccccc3[C@@H]2N2C(=O)N(c3ccc(Cl)cc3)C(=O)[C@@]12C returned IL-1B inflam inh -11.3, HT1080 IDH1KD tx -1.2%, HT1080-NT tox -0.4%, DT40 TDP1 no CPT -22.2%, 12-LOX inh 1.5% and DT40 TDP1 CPT -18.5%.
For COCC1CN(S(=O)(=O)c2ccc(F)c(C)c2)CC12CCNCC2 (centres undefined) the results were 12-LOX inh 0.5%.
For CCN1CCN(C(=O)CCc2nc3ccccc3c(=O)[nH]2)CC1 the results were IL-1B inflam inh 34.9, HT1080 IDH1KD tx 0.0%, HT1080-NT tox -8.3%, DT40 TDP1 no CPT -4.4%, 12-LOX inh 290.0%[57.4 µM] and DT40 TDP1 CPT inconclusive.
`CCCCCN(C(=O)CCC(=O)OCC(=O)c1cccc(OC)c1)c1c(N)n(CCCC)c(=O)[nH]c1=O` gave IL-1B inflam inh 26.6, HT1080 IDH1KD tx 13.9%, HT1080-NT tox -0.6%, DT40 TDP1 no CPT 16.2%, 12-LOX inh inconclusive and DT40 TDP1 CPT 9.6%.
For Cc1nn(Cc2ccc(Cl)cc2)c(C)c1NC(=O)c1c(-c2ccccc2)noc1C the results were IL-1B inflam inh 3.6, HT1080 IDH1KD tx -17.2%, HT1080-NT tox -14.7%, DT40 TDP1 no CPT -29.9%, 12-LOX inh inconclusive and DT40 TDP1 CPT 16.4µM*.
Screening CCOC(=O)N1CCC(NC(=O)C2CCN(c3nc(-c4ccc(OC)cc4)no3)CC2)CC1 returned IL-1B inflam inh 10.8, HT1080 IDH1KD tx -3.5%, HT1080-NT tox 7.3%, DT40 TDP1 no CPT 4.11µM*, 12-LOX inh 0.0% and DT40 TDP1 CPT inconclusive.
CCN(CC)CCN(C(=O)c1ccco1)c1nc2cc(C)cc(C)c2s1 was read as DT40 TDP1 no CPT 23.1µM*, 12-LOX inh inconclusive and DT40 TDP1 CPT inconclusive.
`CCCCCOc1ccc(C(=O)NCC2(c3ccccc3)CCOCC2)cc1` gave IL-1B inflam inh -24.8, HT1080 IDH1KD tx inconclusive, HT1080-NT tox -4.7%, DT40 TDP1 no CPT inconclusive, 12-LOX inh -18.7% and DT40 TDP1 CPT inconclusive.
For CCOC(=O)c1c(CN2CCN(Cc3ccccc3)CC2)n(C)c2cc(Br)c(OC)cc12 the results were IL-1B inflam inh -10.1, HT1080 IDH1KD tx 17.7%, HT1080-NT tox -0.3%, DT40 TDP1 no CPT 16.4µM*, 12-LOX inh -16.1% and DT40 TDP1 CPT inconclusive.
Screening Cc1ccccc1NC(=O)CCN1C(=O)c2ccccc2Sc2ncccc21 returned DT40 TDP1 no CPT inconclusive, 12-LOX inh -5.9% and DT40 TDP1 CPT -26.9%.
`O=C(C(Sc1ccccc1)c1ccccc1)N1CCN(c2ccccc2)CC1` (centres undefined) gave IL-1B inflam inh inconclusive, HT1080 IDH1KD tx -11.7%, HT1080-NT tox -4.6%, DT40 TDP1 no CPT inconclusive, 12-LOX inh -0.3% and DT40 TDP1 CPT inconclusive.
For CCc1nc2ccc(C(=O)N(C)CCN(C)C)cn2c1N(C)Cc1cc2ccccc2s1 the results were IL-1B inflam inh inconclusive, HT1080 IDH1KD tx inconclusive, HT1080-NT tox 16.4µM*, DT40 TDP1 no CPT inconclusive, 12-LOX inh 9.0% and DT40 TDP1 CPT inconclusive.
CCOc1ccc(CC(=O)Nc2c(C(=O)c3ccc(C)cc3)oc3ccccc23)cc1OCC was read as DT40 TDP1 no CPT 18.4µM*, 12-LOX inh 0.0% and DT40 TDP1 CPT inconclusive.
`CC(=O)N1CCN(C(=O)c2cc(-c3cccc4ccccc34)nc3ccccc23)CC1` gave IL-1B inflam inh -5.6, HT1080 IDH1KD tx -6.8%, HT1080-NT tox -3.7%, DT40 TDP1 no CPT 16.4µM*, 12-LOX inh -23.4% and DT40 TDP1 CPT 14.6µM*.
O=[N+]([O-])c1ccc(COc2cccc(CNc3ccc(F)cc3)c2)cc1 was read as IL-1B inflam inh inconclusive, HT1080 IDH1KD tx -6.3%, HT1080-NT tox 2.1%, DT40 TDP1 no CPT 13µM*, 12-LOX inh -14.1% and DT40 TDP1 CPT 25.9µM*.
For CCN(CC)CCn1c2c(c(SCC(=O)Nc3ccc(C(C)C)cc3)nc1=O)CCCC2 the results were IL-1B inflam inh -50.3*, HT1080 IDH1KD tx 0.4%, HT1080-NT tox -1.9%, DT40 TDP1 no CPT inconclusive, 12-LOX inh -4.8% and DT40 TDP1 CPT inconclusive.
`CNc1ccc(Br)cc(C(=O)/C=C/c2ccc(OC)cc2)c1=O` gave IL-1B inflam inh inconclusive, HT1080 IDH1KD tx 3.2%, HT1080-NT tox 0.2%, DT40 TDP1 no CPT 18.4µM*, 12-LOX inh 31.6µM* and DT40 TDP1 CPT 6.51µM*.
Screening COC(=O)[C@@H](N)Cc1ccc(O)c(O)c1 returned IL-1B inflam inh 45.1, HT1080 IDH1KD tx 7.7%, HT1080-NT tox 2.1%, DT40 TDP1 no CPT inconclusive, 12-LOX inh inconclusive and DT40 TDP1 CPT 26.6µM*.
For N#C/C(=C\c1ccc(-c2ccc(Cl)cc2Cl)o1)c1nc2ccccc2[nH]1 the results were 12-LOX inh 11.2µM*.
`Cc1cc(NC(=O)C2CCCN(S(=O)(=O)c3ccc(Br)s3)C2)ccc1Br` (centres undefined) gave DT40 TDP1 no CPT 13µM*, 12-LOX inh inconclusive and DT40 TDP1 CPT inconclusive.
